# In PubChem BioAssay (EPA / NIEHS):
# Results filed as inconclusive are left out. Active and inactive are the calls of the source. How the source made its calls: active means hit-call score of the fitted dose curve at least 0.9, where 1 is the maximum; inconclusive means response in the unintended direction; inactive means score below 0.9.
# Target: Peroxisome proliferator-activated receptor gamma (Homo sapiens) (UniProt P37231)
# Assay: OT_PPARg_PPARgSRC1_0480: Odyssey Thera (OT) 8-hour Protein-Complementation Assay for Peroxisome Proliferator-activated Receptor Gamma / SRC-1 Co-activator (AID 2283387);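 further: nuclear to cytoplasmic split Venus YFP fluorescence ratio reporting PPARg SRC-1 interaction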
# Experimental: OT_PPARg_PPARgSRC1_0480 is a cell-based assay that uses HEK293T, a human kidney cell line, with measurements taken at 8 hours after chemical dosing in a 384-well plate.OT_PPARg_PPARgSRC1_0480 is one of one assay component(s) measured or calculated from the OT_PPARg_PPARgSRC1_0480 assay. It is designed to make measurements of protein fragment complementation, a form of binding reporter, as detected with fluorescence intensity signals by Protein-fragment Complementation technology.Data from the assay component OT_PPARg_PPARgSRC1_0480 was analyzed into 1 assay endpoint. This assay endpoint, OT_PPARg_PPARgSRC1_0480, was analyzed in the positive analysis fitting direction relative to DMSO as the negative control and baseline of activity. Using a type of binding reporter, measures of receptor for gain-of-signal activity can be used to understand the binding at the pathway-level as they relate to the gene PPARG. Furthermore, this assay endpoint can be referred to as a primary readout, because the performed assay has only produced 1 assay endpoint. To generalize the intended target to other relatable targets, this assay endpoint is annotated to the nuclear receptor intended target family, where the subfamily is non-steroidal.
# The OT PPARg/SRC-1 assay assessed receptor-chemical interactions using a rapidly maturing, intensely fluorescent mutant of YFP known as Venus, rationally dissected into two separate fragments. The fragments were obtained as follows: first, fragments coding for YFP1 and YFP2 (corresponding to amino acid residues 1-158 and 159-239 of the full length YFP, respectively) were generated by oligonucleotide synthesis (Blue Heron Biotechnology), and then PCR mutagenesis was used to generate the mutant fragments IFP1 and IFP2. Fusion constructs were transfected into HEK293T cells with a (Gly4Ser)2 linker between the PPARg/SRC-1 and YFP fragment genes to facilitate complementation when interacting proteins bring fragments into close proximity. The construct is transiently transfected in HEK293T cells 48 hours prior to treatment with test compounds. Cells are seeded into optical quality 384-well poly-D-lysine coated plates in MEM alpha medium (Invitrogen) supplemented with 10 percent FBS (Gemini Bio-Products) 1 percent penicillin and 1 percent streptomycin, and grown in 37C incubator equilibrated to 5 percent CO2. Cells are allowed to adhere for 24 hours prior to treatment with compounds of interest or controls for 8 hours. Cells are fixed in 4 percent formaldehyde and stained with Draq5 (BioStatus) to identify cells and subcellular compartment boundaries prior to signal detection. 8 Images per well were acquired on an Evotec Opera at 2 wavelengths (488 and 635nm), and the ratio of fluorescence in the nucleus relative to fluorescence in the cytoplasm (N/C Ratio) in the 488nm channel was calculated for a minimum of 350 cells per image.
# Sequence of Peroxisome proliferator-activated receptor gamma (Homo sapiens) (P37231 whole entry, looked up): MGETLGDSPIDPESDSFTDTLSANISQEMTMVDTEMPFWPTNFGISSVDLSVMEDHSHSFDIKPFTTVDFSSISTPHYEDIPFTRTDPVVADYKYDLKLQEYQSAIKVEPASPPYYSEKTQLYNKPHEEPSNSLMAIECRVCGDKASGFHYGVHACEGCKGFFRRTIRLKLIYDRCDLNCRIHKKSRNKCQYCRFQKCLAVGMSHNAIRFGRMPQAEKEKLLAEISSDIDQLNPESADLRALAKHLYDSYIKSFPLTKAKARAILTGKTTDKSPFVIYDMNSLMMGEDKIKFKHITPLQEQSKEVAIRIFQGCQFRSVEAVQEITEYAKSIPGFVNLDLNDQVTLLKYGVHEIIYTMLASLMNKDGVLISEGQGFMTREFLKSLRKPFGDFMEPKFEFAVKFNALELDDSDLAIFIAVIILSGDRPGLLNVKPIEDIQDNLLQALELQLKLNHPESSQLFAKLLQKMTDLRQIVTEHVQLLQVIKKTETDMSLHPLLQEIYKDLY
row,SMILES,outcome
1,CC(C)(O)C#N,inactive
2,CC1CCCC1.[C-]#[O+].[C-]#[O+].[C-]#[O+].[Mn],inactive
3,Nc1ccccc1,inactive
4,CCc1cccc(C)c1N(C(=O)CCl)[C@@H](C)COC,inactive
5,CC(C)C#N,inactive
6,CCOP(O)OCC,inactive
7,CC(Cc1ccc(C(C)(C)C)cc1)CN1C[C@@H](C)O[C@@H](C)C1 (stereo not given in full),inactive
8,CC1(C)[C@H](C(=O)O[C@H](C#N)c2cccc(Oc3ccccc3)c2)[C@@H]1C=C(Br)Br,inactive
9,Cc1ccc(OP(=O)(Oc2ccc(C)cc2)Oc2ccc(C)cc2)cc1 (tested in a mixture with another compound),inactive
10,O=C(O)CCl,inactive
11,CC(C)[C@@H](C(=O)O[C@@H](C#N)c1cccc(Oc2ccccc2)c1)c1ccc(Cl)cc1,inactive
12,CC(C)c1ccc(O)cc1,inactive
13,c1ccc(P(c2ccccc2)c2ccccc2)cc1,inactive
14,N#CCCCCC#N,inactive
15,CN(C)C(=O)C(c1ccccc1)c1ccccc1,inactive
16,CN(C)N,inactive
17,CCC(=O)c1ccc(Cl)cc1,inactive
18,CC(C)(c1cc(Cl)c(O)c(Cl)c1)c1cc(Cl)c(O)c(Cl)c1,inactive
19,O=C(NC(=O)c1c(F)cccc1F)Nc1ccc(Oc2ccc(C(F)(F)F)cc2Cl)cc1F,inactive
20,CC(=O)c1cc2c(cc1C)C(C)(C)C(C)CC2(C)C (stereo not given),inactive

row,SMILES,outcome
1,c1ccc2c(c1)CCCC2,inactive
2,O=C(NCNC(=O)NC1C(=O)NC(=O)N1CO)NC1C(=O)NC(=O)N1CO (stereo not given),inactive
3,Cc1cc(C)c(C2=C(OC(=O)CC(C)(C)C)C3(CCCC3)OC2=O)c(C)c1,inactive
4,C=CCN(CC=C)C(=O)C(Cl)Cl,inactive
5,O=P(O)(Oc1ccccc1)Oc1ccccc1,inactive
6,CCCC=NO,inactive
7,CC(=O)C=Cc1ccccc1,inactive
8,COc1cc(OC)nc(Oc2cccc(Oc3nc(OC)cc(OC)n3)c2C(=O)O)n1,inactive
9,O=C=Nc1ccccc1,inactive
10,O=CNC(N1CCN(C(NC=O)C(Cl)(Cl)Cl)CC1)C(Cl)(Cl)Cl (stereo not given),inactive
11,Cc1ccc(C)c2ccccc12,inactive
12,O=[N+]([O-])O,inactive
13,CC[N+](=O)[O-],inactive
14,O=C1Nc2ccc(Cl)cc2C(c2ccccc2)=NC1O (stereo not given),inactive
15,CCOC(=O)NC(=S)Nc1ccccc1NC(=S)NC(=O)OCC,inactive
16,[CH3][Sn]([CH3])([Cl])[Cl],inactive
17,O=S(=O)(O)OOS(=O)(=O)O,inactive
18,C=CC(=O)OCC(CC)CCCC (stereo not given),inactive
19,Nc1ccc(Cl)c(Cl)c1,inactive
20,Oc1cc(Cl)ccc1Cl,inactive
